CYP2C9 act: human CYP2C9 activators, primary screen, biochemical, luminescence; Cytochrome P450 2C9 (Homo sapiens), P11712; activation factor at 5 µM; 96,000 compounds, 1.4% hits; recombinant CYP2C9, luciferin-H conversion; active compounds read high; factor 1 = untreated enzyme, 0 = blocked;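 active means activation factor of 2 or more for CYP2C9 at a 5 µM dose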
CYP2C19 act: human CYP2C19 activators, primary screen, biochemical, luminescence | Cytochrome P450 2C19 (Homo sapiens), P33261 | recombinant CYP2C19, luciferin-H EGE luminescence; active compounds read high; 0 = fully inhibited enzyme, 1 = untreated enzyme | activation factor at 5 µM | 96,000 tested, under 10 active;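 active means activation factor of at least 2 at 5 µM in the primary screen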
Target sequence (P33261 whole entry, looked up): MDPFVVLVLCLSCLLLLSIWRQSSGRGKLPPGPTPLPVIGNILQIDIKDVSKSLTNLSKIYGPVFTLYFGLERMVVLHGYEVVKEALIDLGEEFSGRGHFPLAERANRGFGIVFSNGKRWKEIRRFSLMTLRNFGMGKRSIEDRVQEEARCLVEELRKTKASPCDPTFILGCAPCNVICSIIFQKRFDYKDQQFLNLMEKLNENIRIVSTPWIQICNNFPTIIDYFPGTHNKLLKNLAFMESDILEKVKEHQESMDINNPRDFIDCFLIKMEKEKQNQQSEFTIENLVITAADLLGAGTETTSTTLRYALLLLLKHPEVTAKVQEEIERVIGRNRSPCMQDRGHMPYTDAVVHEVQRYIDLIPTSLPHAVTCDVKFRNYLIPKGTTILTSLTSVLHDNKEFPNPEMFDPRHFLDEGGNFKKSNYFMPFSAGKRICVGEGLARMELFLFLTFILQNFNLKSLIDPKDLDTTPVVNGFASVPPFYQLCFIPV
CYP2C19 inhib: blockers of cytochrome P450 2C19 activity – biochemical, luminescence, ADME assay, primary screen; P33261; CYP2C19 Supersomes, luciferin-H EGE luminescence, 30 min; 96,000 compounds, 21% hits; inhibition, % at 5 µM;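 active means CYP2C19 inhibition above a set limit at 5 µM in the primary screen, cut at about 50% in these data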
CYP2C9 inh: blockers of cytochrome P450 2C9 activity – biochemical, luminescence, ADME assay, primary screen; P11712; CYP2C9 Supersomes, luciferin-H conversion; inhibition, % at 5 µM; 96,000 compounds, 20% hits; AID 777, 2007;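 active means blocking of liver enzyme CYP2C9 beyond about 50% at 5 µM, limit read from the data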
Measles CPE: compounds protecting cells from measles virus cytopathic effect, primary screen, measles RdRp inhibitor project, single point, MLSMR library, absorbance. Measles virus-infected cells, CPE protection. 140,000 compounds, 1.5% hits. protection (pct of control), % at 4 µM; in the data active means protection mostly above about 24%, no sharp cut-off; inactive means mostly below about 26%
Each line names hits and unclear results; the compound was inactive in the other large screens. Most compounds without a hit are left out; they make up all but 22% or so of the library.

COCCn1c(SCC(=O)c2ccc(Cl)cc2)nnc1C(C)C	CYP2C19 inhib 74
COc1ccc(S(=O)(=O)NCCOc2ccccc2)cc1OC	CYP2C9 act 2.9, CYP2C19 inhib 100
CC1CCCN(C(=O)CSc2cnc3ccccc3n2)C1 (configuration not stated)	CYP2C19 inhib 50
COCCNC(=O)C1c2ccccc2C(=O)N(CCOC)C1c1ccc(F)cc1 (configuration not stated)	none
Nc1ccccc1-c1nnc(SCc2ccccc2Cl)[nH]c1=O	CYP2C9 inh 88
NC(=O)c1ccccc1NC(=S)NC(=O)c1ccc(Br)o1	none (no result: CYP2C9 act, CYP2C19 act, CYP2C19 inhib, CYP2C9 inh)
CCOC(=O)c1c(NC(C)=O)sc2c(O)c(CN3CCN(CC)CC3)ccc12	none
COCCCNS(=O)(=O)c1ccc(SC)cc1	none (no result: CYP2C9 act, CYP2C19 act, CYP2C19 inhib, CYP2C9 inh)
O=C(NCC1CCCO1)c1ccc(N2CCCCC2)nc1 (configuration not stated)	none
O=C(c1cccc(Br)c1)N1CCN(C(=O)N2CCCCC2)CC1	CYP2C19 inhib 77, CYP2C9 inh 61
Cc1ccc(OCC(=O)NNC(=O)C2CCN(c3nc(C)cc(C)n3)CC2)cc1	none
CC1(C)CC(C)(O)N(Cc2ccccc2)C(=S)N1 (configuration not stated)	none (no result: CYP2C9 act, CYP2C19 act, CYP2C19 inhib, CYP2C9 inh)
O=C(O)c1ccc(CN(c2ccccn2)S(=O)(=O)c2ccccc2)cc1	none
COc1cc(NC(=O)c2ccc3c(c2)OCO3)ccc1NC(=O)c1ccco1	none (no result: CYP2C9 act, CYP2C19 act, CYP2C19 inhib, CYP2C9 inh)
CN(C)c1ccc(/C=C/c2nc3ccccc3s2)cc1	none
Cc1ccc2c(c1)c(C)c(C)n2CC(O)Cn1nnc2ccccc21 (configuration not stated)	CYP2C9 inh 64
CC(C)(C)c1ccc(C(=O)NC(=S)NCc2cccnc2)cc1	none (no result: CYP2C9 act, CYP2C19 act, CYP2C19 inhib, CYP2C9 inh)
CC(CC(=O)NCc1ccccc1)C1CCCO1 (configuration not stated)	CYP2C9 inh 60
O=C(/C=C/c1ccco1)NCCCN1CCN(CCCNC(=O)/C=C/c2ccco2)CC1	none (no result: CYP2C9 act, CYP2C19 act, CYP2C19 inhib, CYP2C9 inh)
O=C(CC1SC(=Nc2cccc3ccccc23)N(Cc2ccccn2)C1=O)Nc1ccccc1Br (configuration not stated)	none (no result: CYP2C9 act, CYP2C19 act, CYP2C19 inhib, CYP2C9 inh)
COc1ccc(-c2noc(C3CCCN(S(=O)(=O)c4cccc(Cl)c4C)C3)n2)cc1OC (configuration not stated)	CYP2C19 inhib 91, CYP2C9 inh 85
COc1ccc(OCCC(=O)OCC(=O)NC(=O)NC(C)(C)C)cc1	CYP2C19 inhib 84, CYP2C9 inh 83
CCc1ccc(C(=O)NCc2ccc(Cl)cc2)cc1	none (no result: CYP2C9 act, CYP2C19 act, CYP2C19 inhib, CYP2C9 inh)
CCCc1nnc(SCC(=O)Nc2ccc(OCC)cc2)n1N	none
COCCNC(=O)c1ccc2ccccc2n1	none
Cc1ccc(CN2C(=O)c3ccccc3C2C(=O)NCc2cccnc2)cc1 (configuration not stated)	CYP2C19 inhib 71.4, CYP2C9 inh 50.9
Cn1nc(-c2ccccc2F)c2cc(C(=O)Nc3ccc4c(c3)OCCO4)sc21	CYP2C9 inh 81
COc1cccc(C2CC(c3c(Cl)cccc3Cl)n3nc(N)nc3N2)c1 (configuration not stated)	none
CCOC(=O)c1[nH]c(C)c(C(=O)NC2CCCCC2)c1C	none
COc1ccc(/C=C/C(=O)NCc2cccnc2)cc1	none (no result: CYP2C9 act, CYP2C19 act, CYP2C19 inhib, CYP2C9 inh)
COc1cc(NC(=O)C2CC2)c(C(=O)O)cc1OC	none
CCc1ccc(NC(=O)CSc2nnc(SCC(=O)Nc3ccc(CC)cc3)n2N)cc1	CYP2C9 inh 62
COc1ccc(Cn2nnnc2C(c2ccccc2Cl)N2CCN(C3CCCC3)CC2)cc1 (configuration not stated)	CYP2C19 inhib 78
O=C(Cn1ncn2c(cc3ccccc32)c1=O)NCc1ccco1	CYP2C19 inhib 62
COc1ccc(C(=O)NC2CCCCC2)cc1S(=O)(=O)N1CCCC1	CYP2C9 inh 53
COc1ccccc1OCC(=O)N/N=C1\CCc2ccccc21	none
CCOc1ccc(S(=O)(=O)Nc2ccc(C(=O)N/N=C(\C)c3ccc(-n4ccnc4)cc3)cc2)cc1	CYP2C19 inhib 99.3, CYP2C9 inh 99.4
Cc1ccc(NC(=S)N2CCN(CCN3C(=O)c4cccc5cccc(c45)C3=O)CC2)cc1	none
Cc1nnc(Nc2ccc3c(c2)ncn3C)c2ccccc12	CYP2C19 inhib 83
CCc1c(C(=O)N2CCOCC2)csc1C	none
CCCC(=O)Nc1ccc(C(=O)N/N=C2\CC(=O)CC(C)(C)C2)cc1	none
COc1ccc(OC)c(S(=O)(=O)N2CCC(C(=O)Nc3cccc(C)c3C)CC2)c1	CYP2C9 act 2.5
Cc1ccc2c(c1)-c1cc(C)nn1C(c1sccc1C)N2 (configuration not stated)	CYP2C19 inhib 79, CYP2C9 inh 56
O=S(=O)(Nc1nc2ccc(S(=O)(=O)N3CCCC3)cc2s1)c1ccc(F)cc1	CYP2C9 inh 100
Cc1cc(C(=O)OCC(=O)Nc2cc(C(F)(F)F)ccc2N2CCOCC2)c(C)o1	CYP2C9 inh 63.3
CCc1ccccc1NC(=O)c1ccc(F)c(S(=O)(=O)N2CCC(C(N)=O)CC2)c1	none
O=C(CCCNS(=O)(=O)c1cccc2nsnc12)NCc1ccccc1	none
O=C(CSc1nnc(-c2ccccn2)n1Cc1ccccc1)Nc1ccc2c(c1)OCO2	none
CC1CCc2nc(NC(=O)CN3CCN(Cc4ccc5c(c4)OCO5)CC3)sc2C1 (configuration not stated)	CYP2C19 inhib 72, CYP2C9 inh 76
CCOC(=O)c1cnn(CC2CCCCC2)c1N	CYP2C19 inhib 60, CYP2C9 inh 92
Cn1c(SCC(=O)c2ccccc2)nnc1-c1cccc(N)c1	CYP2C19 inhib 95.0
O=S(=O)(c1cccc(NC(=S)NCc2ccco2)c1)N1CCOCC1	none (no result: CYP2C9 act, CYP2C19 act, CYP2C19 inhib, CYP2C9 inh)
O=C(C1CC1)N1CCN=C1SCc1ccccc1	CYP2C19 inhib 83, Measles CPE 41
COc1ccc(C2C(C(=O)Nc3cccnc3)=C(C)Nc3nc(-c4cccs4)nn32)cc1 (configuration not stated)	none (no result: CYP2C9 act, CYP2C19 act, CYP2C19 inhib, CYP2C9 inh)
CCC(C)NC(=O)/C(=C/c1ccco1)c1ccccc1 (configuration not stated)	none
CCOC(=O)c1c(CN2CCCCC2)oc2ccc(OC)cc12	none
COc1ccc(OC)c(NC(=O)C2CCCN2C(=O)C2CCC(C)CC2)c1 (configuration not stated)	CYP2C19 inhib 53, CYP2C9 inh 57
O=C(NCCc1ccncc1)Nc1cccc(Cl)c1	CYP2C19 inhib 98, CYP2C9 inh 98
O=C(Nc1ccc2c(c1)OCO2)c1ccc(Br)s1	CYP2C19 inhib 54
COc1ccc(CC(=O)N(Cc2cc3cc(OC)ccc3[nH]c2=O)C(C)C)cc1	none
